The structures appear in SMILES notation. The source made the active and inactive calls.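 The calls were made as follows: active = fitted half-maximal concentration AC50 at or below ten times the highest valid tested dose, with signal falling as DNA is displaced (actives reach about 34 µM in these data); inconclusive = flat fit at moderate signal loss, or poor fit quality; inactive = the rest, including signal rising instead of falling.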

The test is described as follows: acridine orange-DNA binding displacement – biochemical, fluorescence polarization, cherry-picked samples, set 2, artefact control for KSHV LANA DNA-binding inhibitor project, dose response (AID 504727).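 As to activity change, negative = DNA displacement: 0% = median of neutral control wells and -100% = mitoxantrone positive control wells.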 As to conditions: series mostly up to 35 µM; activity change, negative = DNA displacement: at the top concentration. For orientation: Fluorescence polarisation rises when a labelled molecule tumbles more slowly, as on binding a larger partner.
As for `O=c1cc2c(=O)oc3cc(O)c(O)oc3c2c(O)c1O`, the “activity change, negative = DNA displacement” value (from here on “activity change”) is 8.73% (inactive). With `CC(Sc1ncccn1)C(=O)NNC(=O)c1cccc(Cl)c1` (configuration not stated), the “activity change” value is 1.6% (inactive).

For `CN1C(=O)NC(c2ccccc2[N+](=O)[O-])C2=C1CCCC2=O` (configuration not stated), the half-maximal activity concentration (AC50) (commonly the concentration giving half of the maximal activity seen) is 29.7 µM (active). With `O=C(O)CCCN1C(=O)/C(=C/C=C/c2ccco2)SC1=S`, the “activity change” value is 10.5% (inactive). As for `COc1cccc(OC)c1C(=O)Nc1cc(C)on1`, the “activity change” value was 1.43% (inactive). As to `CN(C)c1ccc(/C=N/N(CCO)C2=NS(=O)(=O)c3ccccc32)cc1`, the AC50 was 4.28 µM (active). Turning to `Cc1ccc(OCC(=O)O/N=C(\N)Cc2ccc([N+](=O)[O-])cc2)cc1C`, the “activity change” value is 4.56% (inactive).

Regarding `CC(=O)N(C(C)=O)N1C(=O)c2cccc3c(N4CCOCC4)ccc(c23)C1=O`, the “activity change” value is 10.5% (inactive).

With `O=C(c1ccc2c(c1)CCN2S(=O)(=O)c1ccccc1)N1CCN(c2ccc(F)cc2)CC1`, the “activity change” value was 1.62% (inactive).

On to `CC(C)N(Cc1ccccc1)C(=O)Cn1c(=O)cnc2ccccc21`, for which the “activity change” value was 5.73% (inactive). Take `FC(F)(F)c1nnc(-c2ccccc2)nc1N1CCCC1`: the “activity change” value was 2.74% (inactive).

With `Cc1cc(C)c2c(c1)NC(C(=O)O)C1CC=CC21` (configuration not stated), the “activity change” value was -1.24% (inactive). Still for that read-out and setting: to `Cc1ccc(S(=O)(=O)/N=C2/C=C(Sc3ncn[nH]3)C(=O)c3ccccc32)cc1` belongs -0.37% (inactive). On to `O=C(O)CC1(CC(=O)NCc2ccncc2)CCCCC1`, for which the “activity change” value is 2.56% (inactive). As for `COC(=O)C1=COC(C)C2CN3CCc4c([nH]c5ccccc45)C3CC12` (configuration not stated), the “activity change” value was 0.065% (inactive). For the compound `O=C(O)c1ccccc1NS(=O)(=O)c1ccc(N/N=C/c2ccc(O)c(O)c2)c([N+](=O)[O-])c1`, the “activity change” value is 2.24% (inactive). Turning to `Cn1c2ccccc2c2cnn(CC(=O)Nc3cccc(F)c3)c(=O)c21`, the “activity change” value was 12.3% (inactive).

For the compound `C/C(=N\NC(=O)CCc1c(C)n[nH]c1C)c1ccc([N+](=O)[O-])cc1`, the “activity change” value is 5.29% (inactive). Turning to `O=S(=O)(O)c1cc(O)c2ccc(Nc3ccccc3)cc2c1`, the “activity change” value is 8.12% (inactive).

`COC(=O)C1CCN(C(=O)COC(=O)Cc2c[nH]c3ccccc23)CC1`: the “activity change” value is 3.51% (inactive). In the case of `CCc1ccc(N2CC(C(=O)OCC(=O)N(CC)c3c(N)n(Cc4ccccc4)c(=O)[nH]c3=O)CC2=O)cc1` (configuration not stated), the “activity change” value was 1.35% (inactive).

Turning to `c1ccc(-c2cn3nc(-c4ccccc4)c(-c4ccccc4)nc3n2)cc1`, the AC50 was 23 µM (active).

For the origin of these results see PubChem BioAssay AID504727 (Broad Institute, 2011).
